# Substitutions are numbered along the chain they refer to. Over roughly 5,800 sequences, “enrichment r” has its median near 0.68; the highest 2% begin near 11. Only a selection was taken, and the highest values are over-represented in it overall.
# T1: UNK ZnF1-6 (called full-length) (human, UniProt Q9C0B0 30-357)
# T1 sequence: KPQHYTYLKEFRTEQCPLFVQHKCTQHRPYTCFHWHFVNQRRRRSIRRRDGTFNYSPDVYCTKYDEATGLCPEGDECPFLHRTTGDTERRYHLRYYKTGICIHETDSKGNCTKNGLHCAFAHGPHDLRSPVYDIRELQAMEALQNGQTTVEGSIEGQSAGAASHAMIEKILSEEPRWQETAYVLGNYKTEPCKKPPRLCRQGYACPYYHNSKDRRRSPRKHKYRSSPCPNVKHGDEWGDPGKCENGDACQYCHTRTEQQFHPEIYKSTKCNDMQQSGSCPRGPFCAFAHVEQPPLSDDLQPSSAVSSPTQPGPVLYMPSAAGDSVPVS
# B1: chr1:150647640:150647741:-|3pUTR|ENSG00000143457|unk|FALSE|unique (ssRNA)
# RNA: GGGAGUUCUACAGUCCGACGAUCAGAUUCAAUUACCUGGAUGUCAAAGUCCUAGAGCCAGAAAUAUAUUCUCUCAUCCCUCUUAGCAUUCUCUUGCUCCCUCAUUCACUAGGGCAAAUGUCUAAAUGAAGAAAAGUCUCUCUCCAACAGAGGAUUGAGCAUCA
# B2: chr1:109062613:109062715:-|3pUTR|ENSG00000197780|unk|total|mutant (ssRNA)
# RNA: GGGAGUUCUACAGUCCGACGAUCAGUUCUGAAUACACAGGUUUUGUGUGUAUUUACUCUAUGUAUUAAAUUAUUAUUGCCCUCCGUUUAAAGUAAGGAUUACAAUUGGAUUUAAGCCGAUCACUGAAUGUUAUUGUUUAUGAACAACAGAGGAUUGAGCAUCA
# B3: chrX:80717640:80717741:-|CDS|ENSG00000165288|msi1|FALSE|unique (ssRNA)
# RNA: GGGAGUUCUACAGUCCGACGAUCCUGAGAAGUCCAAACAUGGACAUAUCUUCUUCCCCAAACAUCAGGCUUCGAAGACAUAGUAGUCAAAUUGAAGGUGUUAGACAAAUGCAUAACAAUGCUCCUCGGAGCCAGAUGGCCACUCAACAGAGGAUUGAGCAUCA
# B4: chr6:37331633:37331734:+|3pUTR|ENSG00000065491|unk|FALSE|unique (ssRNA)
# RNA: GGGAGUUCUACAGUCCGACGAUCCCGUUCCCCUUCUGCCCCAGUCUGAGCCAGUGAGGGGUAGCUUUUUAAAACCAUUAUUCUAGAUGGAGGAGGCACUGAUGCUUGUAACUCUGGAAAGAGGCCUACACCCAAGGGCUAGGACAACAGAGGAUUGAGCAUCA
# B5: chr9:91409354:91409467:-|CDS|ENSG00000165030|unk|total|mutant (ssRNA)
# RNA: GGGAGUUCUACAGUCCGACGAUCAAUGAAAGACAGUGGCUACAAAGUUUCUGACCCAGAGAACUUGUAUUUGAAGCAGGGGACCGCAAACUUAUCUGCAGAGGUUGUCUCACUCAAGAGACUUACCGCCACACAACCAAUCUCCAACAGAGGAUUGAGCAUCA
# B6: chr2:224511460:224511569:-|CDS|ENSG00000036257|unk|FALSE|bound_elsewhere (ssRNA)
# RNA: GGGAGUUCUACAGUCCGACGAUCGAAAGCCAGAAAUUUUUAGCAGAAAAUAGUGCUUCAGUAUAUAUAAAGAAAGUAGAAGCUAGAAUUAAUGAAGAAAUAGAACGAGUGAUGCACUGCCUUGACAAAUCAACGGAAGAACCACAACAGAGGAUUGAGCAUCA
# B7: chr8:11323570:11323671:+|3pUTR|ENSG00000104643|unk|FALSE|unique (ssRNA)
# RNA: GGGAGUUCUACAGUCCGACGAUCGAGCAUACAUAUACAAUGUGUUUCAAAUGCUGCUUGUAAAAUUAAACCAUCAUCUAGAAUAGAGUUAAUUUAUUAUAAUCAAGCUACAAAUAGGUUUUCUUAAACCAGAGAUGCACUGCCCAACAGAGGAUUGAGCAUCA
# B8: chr10:73917138:73917420:+|3pUTR|ENSG00000122861|msi1|FALSE|unique (ssRNA)
# RNA: GGGAGUUCUACAGUCCGACGAUCGGAAUGUAUUAUUCUGCAGCAUGACCUGUGACCAGCACUGUCUCAGUUUCACUUUCACAUAGAUGUCCCUUUCUUGGCCAGUUAUCCCUUCCUUUUAGCCUAGUUCAUCCAAUCCUCACUCAACAGAGGAUUGAGCAUCA
# B9: chr3:44647099:44647200:+|3pUTR|ENSG00000186448|msi1|FALSE|unique (ssRNA)
# RNA: GGGAGUUCUACAGUCCGACGAUCAUUUGUAUGUAAACUACAUAAAGAACUUUCCAAAUUUAACAGUAAUAAGUAAAUACAAUUAGAAAAUAAGCAAAAGACAGACAUUUCACUGAAGUAUAGAUAGCAAAUAAGCAAAUGAAACAACAGAGGAUUGAGCAUCA
# B10: chr11:43342853:43342954:+|3pUTR|ENSG00000166181|msi1|FALSE|unique (ssRNA)
# RNA: GGGAGUUCUACAGUCCGACGAUCCUAGUUCUGCUGAUAAAGAUCAUCAGUUUUGAAAGGUUACUGAUUUUCCUCUUCCCUCUUAGUUUUUUACCCAAUAUAUGGAGAAGAGUAAUGGUCAAUCUUAACAUUUUGUUUUAAUUGCAACAGAGGAUUGAGCAUCA
# B11: chr7:107202531:107202632:-|3pUTR|ENSG00000164597|msi1|FALSE|unique (ssRNA)
# RNA: GGGAGUUCUACAGUCCGACGAUCUAUUCUGAGAACUCAUAAAUAAAAUUCAGCCAAGAUUAAUCAAUCAAUCAAUCAAUCAGUAGACGUCAGAGAUAAGCAACUUUUUUUUCCAUUUAUUUGAAAUAAUAUACAAGAAUAUAGCAACAGAGGAUUGAGCAUCA
# B12: ENSG00000198589:be:win_3201|CDS|ENSG00000198589|bound_else_gene|NA|bound_elsewhere_windowed (ssRNA)
# RNA: GGGAGUUCUACAGUCCGACGAUCAACUGGCAAAGAUUCAAUGACUGUCAGUGAAGUAACUGCUUCUAUAAGUUCUCCUUCAGAAGAGGAUGCCUCAGAGAUGCCAGAAUUCUUGGAUAAAUCUAUAGUAGAGGAAGAGGAAGACAACAGAGGAUUGAGCAUCA
# B13: ENSG00000186472:stop:overlap|stop_codon|ENSG00000186472|stop_codon|NA|stop_codon (ssRNA)
# RNA: GGGAGUUCUACAGUCCGACGAUCUUUCUUGUAAAUGGAAAUUUUAUCAUGUGUAUAGAUUCUGUAGCAUGCUUUUCUUUAUUUAGUUUUACUUUAUUCCUUUAUUGUUCUGUUUCUUGAUUGUUUGCUUGAUUUGUUUGGUGUCAACAGAGGAUUGAGCAUCA
# B14: chr19:35623609:35623710:+|3pUTR|ENSG00000249115|unk|FALSE|unique (ssRNA)
# RNA: GGGAGUUCUACAGUCCGACGAUCGCCUUCUAGUUUGUAUAGUUUCUUUUUUUACAUGUAAAUCAGCCAUUUGGAAUUUAUCCUAGCACAUGGAUCCAAUUUUGUCUUAUUUUACAUAUAUCCUAGUAGCACUUACUGAAAUUCCAACAGAGGAUUGAGCAUCA
# B15: chr11:85958428:85958534:-|3pUTR|ENSG00000073921|unk|FALSE|unique (ssRNA)
# RNA: GGGAGUUCUACAGUCCGACGAUCAGAAACAAUAACUGAAAUUAACUUUUCUUUUUUUAAAAAAAAUUAUAUUCAGUUUGCAGUAGACAUUCCUUAAGUAUUUGUAUUUAUUUAUGAUUAUCAAUUUUACAUAACAUUAAUAUUCAACAGAGGAUUGAGCAUCA
# B16: chr7:137879121:137879144:-|3pUTR|ENSG00000182158|msi1_unk|FALSE|overlapping (ssRNA)
# RNA: GGGAGUUCUACAGUCCGACGAUCUAAUCCCCAACCUACUUUUAGUUUUUUUGUUUUUUUUUUAUGGUUAAAAGUAACUUUUGUAGUUUAAAAAAAUCUUUCCUCUUUCAUAUAAAUAAGAAGUGGAAAUUGCCUUUUUAUUGUCAACAGAGGAUUGAGCAUCA
# B17: chr7:137879121:137879144:-|3pUTR|ENSG00000182158|msi1_unk|total|mutant (ssRNA)
# RNA: B16 RNA with U42C, A43C, U83C, A84C
# Biological target: T1, UNK ZnF1-6 (called full-length)
# Test: nsRBNS (natural sequence RNA bind-n-seq); RBNS binding buffer (assumed for nsRBNS): 25 mM Tris pH 7.5, 150 mM KCl, 3 mM MgCl2, 0.01% Triton X-100, 500 ug/ml BSA, 20 U/ml SUPERase-In, 4 C; UNK is unkempt and MSI1 is Musashi-1; names of the RNAs are library labels; protein concentration not given here; high values mean tight binding
row,Binder,binding signal [enrichment R]
1,B1,0.623
2,B2,0.999
3,B3,0.592
4,B4,2.05
5,B5,0.615
6,B6,16.7
7,B7,2.54
8,B8,1.54
9,B9,162
10,B10,3.5
11,B11,2.67
12,B12,0.614
13,B13,0.541
14,B14,14.9
15,B15,2.18
16,B16,14.9
17,B17,0.762
